Test [1] addresses Tyrosine-protein kinase Fyn (Homo sapiens) (UniProt P06241). The following applies: at 1 µM.
The target of test [2] is Tyrosine-protein kinase HCK (Homo sapiens) (UniProt P08631). The settings on record: at 0.1 µM.
Test [3] shares this target. The following applies: at 1 µM.
Test [4] addresses Insulin-like growth factor 1 receptor (Homo sapiens) (UniProt P08069). The following applies: at 0.1 µM.
For test [5] the target is unchanged. The settings on record: at 1 µM.
Test [6] addresses Insulin receptor (Homo sapiens) (UniProt P06213). The settings on record: at 0.1 µM.
Test [7] has the same target. The following applies: at 1 µM.
For test [8], the target named is Insulin receptor-related protein (Homo sapiens) (UniProt P14616). The following applies: at 0.1 µM.
The target is the same in test [9]. The settings on record: at 1 µM.
The target of test [10] is T1, Tyrosine-protein kinase ITK/TSK (Homo sapiens) (UniProt Q08881).
T1 sequence (whole entry): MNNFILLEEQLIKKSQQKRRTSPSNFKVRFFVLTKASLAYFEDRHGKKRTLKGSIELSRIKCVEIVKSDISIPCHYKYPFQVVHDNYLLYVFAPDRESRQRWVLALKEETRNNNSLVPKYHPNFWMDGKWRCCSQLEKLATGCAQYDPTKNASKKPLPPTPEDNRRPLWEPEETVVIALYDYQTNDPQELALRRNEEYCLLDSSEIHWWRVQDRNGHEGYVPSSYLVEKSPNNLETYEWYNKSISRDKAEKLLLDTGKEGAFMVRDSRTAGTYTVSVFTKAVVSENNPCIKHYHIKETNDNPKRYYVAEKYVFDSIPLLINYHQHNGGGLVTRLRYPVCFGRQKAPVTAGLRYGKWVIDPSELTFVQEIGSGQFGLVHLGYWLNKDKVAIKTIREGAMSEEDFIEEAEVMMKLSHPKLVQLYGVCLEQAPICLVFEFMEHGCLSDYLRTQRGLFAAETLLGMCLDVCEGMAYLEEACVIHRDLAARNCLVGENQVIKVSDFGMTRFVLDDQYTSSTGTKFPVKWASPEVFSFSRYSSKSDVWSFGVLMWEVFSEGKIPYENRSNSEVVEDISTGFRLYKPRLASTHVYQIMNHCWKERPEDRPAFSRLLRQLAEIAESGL
The following applies: at 0.1 µM.

Test [11] has as its target T1, Tyrosine-protein kinase ITK/TSK (Homo sapiens). The following applies: at 1 µM.
Test [12] has as its target Tyrosine-protein kinase JAK1 (Homo sapiens) (UniProt P23458). The settings on record: at 0.1 µM.
Test [13] has the same target. The following applies: at 1 µM.
The target of test [14] is Tyrosine-protein kinase JAK2 (Homo sapiens) (UniProt O60674). The settings on record: at 0.1 µM.
Test [15] shares this target. The settings on record: at 1 µM.
Test [16] concerns the target T2, Tyrosine-protein kinase JAK3 (Homo sapiens) (UniProt P52333).
T2 sequence (whole entry): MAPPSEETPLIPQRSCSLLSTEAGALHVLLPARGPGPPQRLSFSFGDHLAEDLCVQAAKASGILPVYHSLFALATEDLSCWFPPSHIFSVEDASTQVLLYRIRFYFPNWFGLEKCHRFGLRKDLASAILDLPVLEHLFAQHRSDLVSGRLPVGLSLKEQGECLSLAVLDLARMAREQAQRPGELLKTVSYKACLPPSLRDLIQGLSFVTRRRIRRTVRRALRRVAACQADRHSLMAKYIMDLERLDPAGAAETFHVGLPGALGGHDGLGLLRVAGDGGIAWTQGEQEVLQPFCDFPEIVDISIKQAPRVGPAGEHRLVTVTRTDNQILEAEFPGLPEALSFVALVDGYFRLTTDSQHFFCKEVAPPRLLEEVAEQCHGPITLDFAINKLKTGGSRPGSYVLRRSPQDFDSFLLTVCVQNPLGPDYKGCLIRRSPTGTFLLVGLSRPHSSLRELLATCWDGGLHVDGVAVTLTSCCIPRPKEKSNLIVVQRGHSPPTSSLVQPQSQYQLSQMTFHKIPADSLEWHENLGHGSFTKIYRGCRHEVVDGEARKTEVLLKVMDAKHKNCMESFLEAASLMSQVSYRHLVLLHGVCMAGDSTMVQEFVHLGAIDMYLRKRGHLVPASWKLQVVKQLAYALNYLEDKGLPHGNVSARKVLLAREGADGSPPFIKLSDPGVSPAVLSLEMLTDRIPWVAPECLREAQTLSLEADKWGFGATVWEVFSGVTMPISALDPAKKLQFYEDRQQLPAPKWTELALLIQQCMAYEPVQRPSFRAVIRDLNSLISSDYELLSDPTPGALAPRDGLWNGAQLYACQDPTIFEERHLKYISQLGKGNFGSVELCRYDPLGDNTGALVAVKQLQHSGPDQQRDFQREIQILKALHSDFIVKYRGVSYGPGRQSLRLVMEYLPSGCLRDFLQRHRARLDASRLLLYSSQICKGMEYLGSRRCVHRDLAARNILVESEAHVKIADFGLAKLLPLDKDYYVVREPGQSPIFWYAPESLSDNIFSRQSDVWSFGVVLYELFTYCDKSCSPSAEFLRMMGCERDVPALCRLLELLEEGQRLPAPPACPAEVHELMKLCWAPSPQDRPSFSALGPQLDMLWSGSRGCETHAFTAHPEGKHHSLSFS
The settings on record: at 0.1 µM.

Test [17] addresses T2, Tyrosine-protein kinase JAK3 (Homo sapiens). The following applies: at 1 µM.
Test [18] addresses Vascular endothelial growth factor receptor 2 (Homo sapiens) (UniProt P35968). The settings on record: at 0.1 µM.
The target is the same in test [19]. The settings on record: at 1 µM.
Test [20] deals with Mast/stem cell growth factor receptor Kit (Homo sapiens) (UniProt P10721). The settings on record: at 0.1 µM.

Tyrosine-protein kinase HCK (Homo sapiens), sequence (P08631 2-526 limits assumed): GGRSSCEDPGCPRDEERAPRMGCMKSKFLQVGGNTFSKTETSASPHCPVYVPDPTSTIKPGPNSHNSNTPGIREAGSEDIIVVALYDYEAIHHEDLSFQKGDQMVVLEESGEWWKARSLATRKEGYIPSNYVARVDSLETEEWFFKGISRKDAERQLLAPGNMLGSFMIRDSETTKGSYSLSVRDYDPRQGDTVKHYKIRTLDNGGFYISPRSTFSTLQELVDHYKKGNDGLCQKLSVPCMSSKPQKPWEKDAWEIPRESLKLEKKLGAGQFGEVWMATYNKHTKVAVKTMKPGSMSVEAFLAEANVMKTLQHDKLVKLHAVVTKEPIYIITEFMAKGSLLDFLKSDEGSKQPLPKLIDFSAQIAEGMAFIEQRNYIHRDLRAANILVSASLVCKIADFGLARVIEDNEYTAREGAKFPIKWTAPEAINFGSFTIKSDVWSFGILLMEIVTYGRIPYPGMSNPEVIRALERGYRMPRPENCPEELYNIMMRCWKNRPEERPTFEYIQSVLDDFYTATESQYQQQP
Tyrosine-protein kinase JAK1 (Homo sapiens), sequence (P23458 whole entry): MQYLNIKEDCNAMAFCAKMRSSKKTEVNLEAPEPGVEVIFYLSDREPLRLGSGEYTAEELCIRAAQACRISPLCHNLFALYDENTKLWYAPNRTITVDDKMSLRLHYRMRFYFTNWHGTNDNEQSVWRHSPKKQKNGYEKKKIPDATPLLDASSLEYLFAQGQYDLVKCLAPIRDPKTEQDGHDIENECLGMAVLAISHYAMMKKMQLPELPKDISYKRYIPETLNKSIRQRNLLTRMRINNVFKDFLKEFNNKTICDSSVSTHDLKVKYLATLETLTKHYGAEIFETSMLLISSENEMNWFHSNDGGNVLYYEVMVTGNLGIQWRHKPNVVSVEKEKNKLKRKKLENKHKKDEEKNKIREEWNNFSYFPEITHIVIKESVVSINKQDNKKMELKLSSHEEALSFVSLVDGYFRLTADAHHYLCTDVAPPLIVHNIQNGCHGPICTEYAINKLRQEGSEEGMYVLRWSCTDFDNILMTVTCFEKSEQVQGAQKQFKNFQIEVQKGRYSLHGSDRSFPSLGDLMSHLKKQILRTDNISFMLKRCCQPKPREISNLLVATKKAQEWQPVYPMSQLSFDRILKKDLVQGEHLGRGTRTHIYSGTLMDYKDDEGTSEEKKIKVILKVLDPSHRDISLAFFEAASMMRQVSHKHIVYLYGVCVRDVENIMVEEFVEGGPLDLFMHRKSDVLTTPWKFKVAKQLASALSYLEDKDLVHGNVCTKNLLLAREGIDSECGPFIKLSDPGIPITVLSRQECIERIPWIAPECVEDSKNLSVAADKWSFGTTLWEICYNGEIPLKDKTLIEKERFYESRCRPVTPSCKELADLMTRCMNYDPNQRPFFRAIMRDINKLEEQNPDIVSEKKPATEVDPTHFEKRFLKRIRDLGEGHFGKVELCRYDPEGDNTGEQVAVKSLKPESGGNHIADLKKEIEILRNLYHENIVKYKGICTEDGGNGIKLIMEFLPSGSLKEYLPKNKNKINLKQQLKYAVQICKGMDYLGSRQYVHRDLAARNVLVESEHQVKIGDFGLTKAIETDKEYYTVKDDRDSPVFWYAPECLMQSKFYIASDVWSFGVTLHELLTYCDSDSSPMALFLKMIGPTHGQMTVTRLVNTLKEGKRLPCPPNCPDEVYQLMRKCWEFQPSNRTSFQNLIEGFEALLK
Insulin-like growth factor 1 receptor (Homo sapiens), sequence (P08069 31-736 limits assumed): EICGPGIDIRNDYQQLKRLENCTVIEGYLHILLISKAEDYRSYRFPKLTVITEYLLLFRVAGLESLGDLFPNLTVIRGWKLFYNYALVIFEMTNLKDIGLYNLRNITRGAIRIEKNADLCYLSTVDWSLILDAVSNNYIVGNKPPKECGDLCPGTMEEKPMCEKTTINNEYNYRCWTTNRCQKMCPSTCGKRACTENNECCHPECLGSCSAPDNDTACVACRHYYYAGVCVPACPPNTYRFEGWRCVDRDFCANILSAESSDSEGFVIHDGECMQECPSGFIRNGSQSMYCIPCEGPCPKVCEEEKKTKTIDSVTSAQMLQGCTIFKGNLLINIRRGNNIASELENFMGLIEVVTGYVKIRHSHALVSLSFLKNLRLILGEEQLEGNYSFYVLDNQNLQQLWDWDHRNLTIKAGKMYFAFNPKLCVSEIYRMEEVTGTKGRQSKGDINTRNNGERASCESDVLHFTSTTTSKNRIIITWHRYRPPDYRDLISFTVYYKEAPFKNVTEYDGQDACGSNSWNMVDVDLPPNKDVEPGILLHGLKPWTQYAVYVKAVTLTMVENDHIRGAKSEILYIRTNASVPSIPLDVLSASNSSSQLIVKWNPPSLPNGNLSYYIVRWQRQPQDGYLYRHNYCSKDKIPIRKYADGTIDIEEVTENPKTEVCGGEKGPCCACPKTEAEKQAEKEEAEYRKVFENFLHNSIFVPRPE
Insulin-like growth factor 1 receptor (Homo sapiens), sequence (P08069 741-1367 limits assumed): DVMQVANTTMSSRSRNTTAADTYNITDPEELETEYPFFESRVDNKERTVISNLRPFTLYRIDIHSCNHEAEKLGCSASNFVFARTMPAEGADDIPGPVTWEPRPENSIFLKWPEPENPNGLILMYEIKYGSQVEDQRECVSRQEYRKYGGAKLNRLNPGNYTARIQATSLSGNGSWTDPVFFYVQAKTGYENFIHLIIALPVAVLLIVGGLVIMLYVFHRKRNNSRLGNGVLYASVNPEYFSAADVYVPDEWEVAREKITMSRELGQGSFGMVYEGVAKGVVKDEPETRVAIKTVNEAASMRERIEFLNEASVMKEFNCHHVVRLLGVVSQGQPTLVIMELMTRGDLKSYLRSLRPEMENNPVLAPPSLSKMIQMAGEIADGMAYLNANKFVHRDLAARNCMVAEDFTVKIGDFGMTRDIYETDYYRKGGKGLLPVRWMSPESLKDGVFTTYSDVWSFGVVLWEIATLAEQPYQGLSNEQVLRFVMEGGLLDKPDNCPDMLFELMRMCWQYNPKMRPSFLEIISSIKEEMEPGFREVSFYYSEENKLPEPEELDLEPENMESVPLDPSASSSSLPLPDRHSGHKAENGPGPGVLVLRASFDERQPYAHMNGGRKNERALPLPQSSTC
Vascular endothelial growth factor receptor 2 (Homo sapiens), sequence (P35968 whole entry): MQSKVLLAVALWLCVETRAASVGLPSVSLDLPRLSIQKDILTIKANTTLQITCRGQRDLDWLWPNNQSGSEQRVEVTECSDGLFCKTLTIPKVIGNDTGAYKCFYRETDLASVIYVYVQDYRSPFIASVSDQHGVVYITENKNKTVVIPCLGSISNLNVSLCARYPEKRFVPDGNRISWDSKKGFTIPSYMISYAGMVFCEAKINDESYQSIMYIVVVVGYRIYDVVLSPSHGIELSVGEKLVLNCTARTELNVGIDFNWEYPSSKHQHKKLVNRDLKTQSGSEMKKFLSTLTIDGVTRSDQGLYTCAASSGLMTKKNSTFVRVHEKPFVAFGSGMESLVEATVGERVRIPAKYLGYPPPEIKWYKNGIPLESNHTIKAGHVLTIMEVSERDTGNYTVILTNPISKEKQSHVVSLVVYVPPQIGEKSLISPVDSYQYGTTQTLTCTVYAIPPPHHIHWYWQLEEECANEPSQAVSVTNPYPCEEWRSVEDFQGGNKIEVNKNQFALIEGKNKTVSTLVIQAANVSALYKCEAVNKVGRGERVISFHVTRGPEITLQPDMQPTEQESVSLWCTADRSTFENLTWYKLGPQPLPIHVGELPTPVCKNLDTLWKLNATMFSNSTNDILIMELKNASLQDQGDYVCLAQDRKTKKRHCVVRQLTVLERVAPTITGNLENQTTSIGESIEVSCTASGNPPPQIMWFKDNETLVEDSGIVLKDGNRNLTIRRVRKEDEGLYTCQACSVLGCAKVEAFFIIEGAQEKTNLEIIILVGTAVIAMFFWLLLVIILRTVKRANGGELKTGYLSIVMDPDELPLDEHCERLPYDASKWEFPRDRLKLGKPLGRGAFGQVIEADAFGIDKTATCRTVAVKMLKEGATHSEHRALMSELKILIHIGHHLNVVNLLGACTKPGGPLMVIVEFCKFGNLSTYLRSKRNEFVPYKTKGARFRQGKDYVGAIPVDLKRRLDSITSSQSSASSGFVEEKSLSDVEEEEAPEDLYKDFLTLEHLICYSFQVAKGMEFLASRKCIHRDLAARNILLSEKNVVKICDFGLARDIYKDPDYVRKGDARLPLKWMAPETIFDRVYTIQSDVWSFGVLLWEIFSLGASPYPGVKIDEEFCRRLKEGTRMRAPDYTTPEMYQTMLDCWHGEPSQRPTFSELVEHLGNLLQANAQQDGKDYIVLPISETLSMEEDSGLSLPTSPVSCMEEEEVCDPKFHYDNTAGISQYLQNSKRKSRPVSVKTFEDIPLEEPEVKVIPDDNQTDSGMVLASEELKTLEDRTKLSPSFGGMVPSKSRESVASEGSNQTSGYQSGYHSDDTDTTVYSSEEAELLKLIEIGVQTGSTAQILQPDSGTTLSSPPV
Tyrosine-protein kinase Fyn (Homo sapiens), sequence (P06241 2-537 limits assumed): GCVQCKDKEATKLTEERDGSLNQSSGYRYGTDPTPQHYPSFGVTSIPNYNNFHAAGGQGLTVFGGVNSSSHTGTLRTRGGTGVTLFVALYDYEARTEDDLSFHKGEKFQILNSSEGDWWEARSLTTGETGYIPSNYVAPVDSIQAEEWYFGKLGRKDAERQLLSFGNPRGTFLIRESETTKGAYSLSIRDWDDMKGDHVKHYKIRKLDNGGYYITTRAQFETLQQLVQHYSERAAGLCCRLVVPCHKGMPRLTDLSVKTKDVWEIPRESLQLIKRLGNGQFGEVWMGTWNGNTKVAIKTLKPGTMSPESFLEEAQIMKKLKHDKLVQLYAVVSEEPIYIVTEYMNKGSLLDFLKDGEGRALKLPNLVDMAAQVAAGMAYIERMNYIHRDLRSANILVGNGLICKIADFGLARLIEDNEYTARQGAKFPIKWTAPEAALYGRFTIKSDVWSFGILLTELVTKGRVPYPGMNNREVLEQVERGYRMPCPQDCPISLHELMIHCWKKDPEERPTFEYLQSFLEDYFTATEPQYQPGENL

By inhibition is commonly meant the drop in the measured response relative to a control, in per cent. As to `CCNC(=O)O[C@H]1CN[C@H](C#Cc2cc3ncnc(Nc4ccc(OCc5cccc(F)c5)c(Cl)c4)c3s2)C1`, the inhibition in test [1] was 1.8%; in test [2] it was 5.66%; in test [3], 5.6%; in test [4], 3.27%; in test [5] it was 2.91%; in test [6] it was 0.78%. In addition, the inhibition was 6.61% in test [7]; 0.8% in [8]; 1.47% in test [9]; 1.32% in [10]; 1.96% in test [11]; 7.02% in test [12]. Further, the inhibition in test [13] was -0.58%; in [14] it was 3.47%; in test [15], 2.64%; in test [16], -1.24%; in [17], 1.79%; in test [18], 6.2%. Further, the inhibition in [19] turned out to be 4.4%; in [20], 4.29%.
Regarding `Cc1ccc2c(-c3ccnc(Nc4ccccc4)n3)c(-c3ccc(F)cc3)nn2n1`, the inhibition in [1] was determined as 68.9%; in test [2] it was 11.9%; in test [3], 43.9%; in test [4], 1.92%; in [5], 5.18%; in [6] it was 1.31%. Further, the inhibition in test [7] came out at 7.57%; in test [8], 4.42%; in test [9] it was 2.61%; in test [10], 1.54%; in test [11], 2.3%; in test [12], 3.23%. For the same compound, the inhibition is -5.84% in test [13]; 1.55% in [14]; 2.93% in test [15]; -0.48% in test [16]; 2.61% in [17]; 21% in [18]. For the same compound, the inhibition was 64% in test [19] and 23.8% in [20].
With `[O-][S+]1CCN(Cc2ccc(-c3ccc4ncnc(Nc5ccc(OCc6cccc(F)c6)c(Cl)c5)c4c3)o2)CC1`, the inhibition was determined as 6% in test [1]; 6.09% in test [2]; 9.6% in test [3]; 3.08% in test [4]; 5.73% in test [5]; 5.28% in test [6]. Moreover, the inhibition in [7] came to 4.61%; in [8], 2.99%; in test [9], 3.54%; in test [10], 1.07%; in test [11], 2.41%; in test [12], 6.24%. For the same compound, the inhibition in test [13] is 9.08%; in test [14] it was 1.51%; in test [15], 1.04%; in test [16], -1.66%; in [17], -0.12%; in test [18], 5.24%. Further, the inhibition in [19] stood at 7.82%; in test [20], 4.47%.
As for `CC(=O)Nc1cccc(C#Cc2cncnc2Nc2ccc(OCc3cccc(F)c3)c(Cl)c2)c1`, the inhibition stood at 5.51% in test [1]; 5.81% in test [2]; 9.29% in test [3]; 1.84% in [4]; 2.53% in test [5]; 3.44% in test [6]. For the same compound, the inhibition turned out to be 1.06% in test [7]; 2.25% in [8]; 1.77% in test [9]; 1.8% in test [10]; 2.79% in test [11]; 6.03% in test [12]. Also, the inhibition in [13] turned out to be 3.66%; in test [14], 4.37%; in test [15], 6.59%; in test [16], 0.59%; in test [17], 4.13%; in test [18] it was 9.03%. For the same compound, the inhibition in test [19] is 12.6%; in test [20] it was 1.83%.
Turning to `CCN1CCC(CC(=O)Nc2n[nH]c3nnc(-c4cccc(F)c4F)cc23)CC1`, the inhibition in test [1] is 3.55%; in test [2], 3.51%; in [3], 1.32%; in test [4] it was 0.88%; in test [5], 2.99%; in test [6], 1.72%. The inhibition in [7] is 4.05%; in test [8], 1.41%; in [9] it was 0.88%; in test [10] it was -1.01%; in [11], 1.3%; in test [12], 3.38%. For the same compound, the inhibition in test [13] was 4.71%; in test [14], 0.88%; in test [15] it was 0.1%; in test [16], -2.12%; in [17], 1.45%; in test [18] it was 0.77%. The inhibition in [19] was 4.46%; in [20] it was 0.04%.
Turning to `COc1ccc2[nH]c3c4[nH]c5ccc(OC)cc5c4c4c(c3c2c1)C(=O)NC4=O`, the inhibition in test [1] was found to be 19%; in test [2], 20.1%; in test [3], 75.6%; in [4], 5.28%; in test [5], 4.22%; in test [6] it was 6.91%. The inhibition is 10.3% in [7]; 3.27% in test [8]; 6.93% in test [9]; 1.85% in test [10]; 6.11% in [11]; 0.96% in test [12]. Besides, the inhibition is 5.89% in [13]; -0.61% in [14]; -1.31% in test [15]; -1.14% in test [16]; 12.8% in test [17]; 42.5% in [18]. The inhibition in test [19] stood at 68.3%; in [20], 31.3%.
As to `Fc1cccc(COc2ccc(Nc3ncnc4sc(-c5ccco5)cc34)cc2Cl)c1`, the inhibition in test [1] was found to be 4.89%; in [2] it was 4.32%; in test [3] it was 6.64%; in [4] it was 0.23%; in [5] it was 0.87%; in test [6] it was 1.94%. Further, the inhibition in test [7] was 2.78%; in test [8], 2.1%; in test [9] it was 2.84%; in test [10], 0.55%; in test [11] it was 3.14%; in [12], 0.17%. In addition, the inhibition in test [13] is 3.56%; in test [14], 1.34%; in test [15] it was 1.22%; in [16], -3.93%; in test [17] it was -1.55%; in [18] it was 3.37%. The inhibition in [19] was 10.4%; in test [20], 6.1%.

(Values after ChEMBL document CHEMBL1961873, “Compounds: GSK PKIS; Assays: Nanosyn kinase panel” (2012).)
